Eight compounds from PubChem BioAssay (NCI) can be followed below.

What all share (assay): NCI-60 one-dose screen, 48 h (100 = growth as untreated, 0 = no growth, -100 = all killed)
What all share (conditions): 10 µM unless noted

For test [1], the system named is HT29 colon.
For test [2], the system named is SNB-75 CNS.
Test [3] deals with SNB-19 CNS.
For test [4], the system named is U251 CNS.
For test [5], the system named is PC-3 prostate.
Test [6] has as its system SK-MEL-5 melanoma.
Test [7] concerns UACC-62 melanoma.
The test system of test [8] is LOX IMVI melanoma.
The test system of test [9] is SK-MEL-28 melanoma.
The test system of test [10] is SK-MEL-2 melanoma.
Test [11] relates to EKVX NSCLC.
Test [12] relates to SN12C renal.
The test system of test [13] is UO-31 renal.
Test [14] concerns TK-10 renal.
Test [15] deals with ACHN renal.
Test [16] deals with CAKI-1 renal.
The subject of test [17] is A498 renal.
Test [18] has as its system CCRF-CEM leukemia.
Test [19] concerns MOLT-4 leukemia.

The panel holds about 83,000 compounds, 20% with a hit somewhere; the sample as a whole holds those more often.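 Method: cells in 96-well plates; compound added at one concentration; 48 h incubation; percent growth measured; values under 10 scored active.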 Unmarked numbers belong to inactive results. Calls of active or inactive are those of the source.

As for `CC1CN=C(c2cccc(-c3ccc(-c4ccccc4)o3)c2)N1` (configuration not stated), the growth in test [1] was -43.6% (active); in [2] it was 58.7%; in [3], 25.8%; in test [4], -24.3% (active); in test [5], 11.2%; in test [6] it was -93.3% (active). In addition, the growth in test [7] is -62.2% (active); in test [8], -85.7% (active); in [9], -76.3% (active); in [10] it was -69.7% (active); in [11], 37.2%; in test [12] it was 32.2%. The growth in test [13] was -0.664% (active); in test [14] it was 30.1%; in [15], -21.8% (active); in [16], 5.69% (active); in test [17], 25.7%; in test [18] it was -13.4% (active).

Turning to `COc1ccc2cc(Cn3cc[n+](Cc4ccc5ccccc5c4)c3)ccc2c1`, the growth is -33.5% (active) in [1]; 18.9% in [2]; 31.6% in [3]; 16.1% in test [4]; 19% in test [5]; -24% (active) in test [6]. For the same compound, the growth was 15.2% in test [7]; 28.4% in [8]; 11.7% in test [9]; 50.5% in test [11]; 16.9% in [12]; 84.4% in test [13]. Besides, the growth in test [14] is 9.68% (active); in test [15], 98.8%; in test [16], 96%; in [17] it was 74.7%; in test [18] it was 20.2%; in [19], 17.2%.

For `COC1=CC(c2ccc[nH]2)=N/C1=C\c1[nH]c(C)c(CC(=O)OCc2ccccc2)c1C`, the growth is 4.42% (active) in [1]; -7.14% (active) in test [2]; 23.5% in [3]; -21% (active) in test [4]; 2.94% (active) in test [5]; -91.5% (active) in test [6]. Also, the growth in [7] was -31.7% (active); in test [8] it was -75.4% (active); in test [9] it was -18.2% (active); in test [10], -38.6% (active); in test [11], 5.59% (active); in test [12] it was 6.3% (active). The growth in test [13] is -69% (active); in [14], 4.1% (active); in test [15], -9.81% (active); in [16], 0.261% (active); in [17] it was -11.9% (active); in test [18] it was 4.82% (active). Also, in test [19], the growth is 2.34% (active).

For `O=C1OCC2=C1C(c1cccc(C(F)(F)F)c1)c1cc3c(cc1N2CCO)OCO3` (configuration not stated), the growth in test [1] is 6.68% (active); in test [2], 19%; in test [3], 30.1%; in [4] it was 21%; in test [5], 25.9%; in [6], 20%. The growth was 48.4% in test [7]; 40.6% in [8]; 57.3% in [9]; 24% in test [10]; 49.7% in [11]; 46.8% in test [12]. For the same compound, the growth in [13] is 47.3%; in test [14] it was 60.8%; in test [15], 42.8%; in test [16], 26.8%; in [17], 20.9%; in [18], 7.82% (active). Moreover, the growth in [19] was 20%.

Consider `Cc1cc(C)cc(Nc2ccc([N+](=O)[O-])c(NCCN3CCOCC3)n2)c1`, for which the growth in test [1] was 13.4%; in test [2], 31.3%; in [3] it was 43.9%; in test [4], 20.8%; in [5], 17.2%; in test [6] it was -20.3% (active). The growth in test [7] is 36.6%; in test [8], 15.7%; in test [9] it was 60.9%; in test [10], 43.4%; in [11] it was 66%; in test [12], 32.2%. Further, the growth in test [13] is 23.1%; in test [14], 65%; in test [15], 30.4%; in [16], 37.4%; in [17], -0.289% (active); in [18], 5.33% (active). For the same compound, the growth in [19] is 10.3%.

For `Cn1c(/C=C/[N+](=O)[O-])cc2ccccc21`, the growth in [1] was -53.2% (active); in test [2] it was 44.3%; in test [3], 57.7%; in test [4] it was -72.1% (active); in test [5], 7.59% (active); in test [6] it was 47.2%. The growth was -79.7% (active) in test [8]; 73.3% in [9]; 11.2% in test [10]; 46.1% in test [11]; 43.7% in [12]; -56.9% (active) in test [13]. In addition, the growth is 57.7% in test [14]; -29.7% (active) in test [15]; 82.8% in [16]; -20% (active) in test [17]; 30.1% in [18]; 26.7% in [19].

On to `CC/C=C\C/C=C/C=C1/C(=O)C=C[C@@H]1C/C=C\CCCC(=O)OC`, for which the growth in test [1] is 2.21% (active); in [2], 93.4%; in test [3], 62.3%; in test [4], 28.7%; in [5] it was 30.2%; in test [6] it was 70.1%. In addition, the growth was -70% (active) in [8]; 36.7% in [9]; 92.6% in [10]; 99.4% in [11]; 28.2% in [13]; 31.6% in [14]. Also, the growth in test [15] was 14.1%; in test [16] it was 29.7%; in test [17], 109%; in test [18], 1.18% (active); in test [19], 5.5% (active).

For the compound `CS(=O)(=O)Nc1cc(-c2ccc3ncnc(Nc4ccc5c(cnn5Cc5cccnc5)c4)c3c2)cnc1Cl`, the growth in test [1] was 65.2%; in test [2], -12.1% (active); in test [3], 60.1%; in [4] it was 55.4%; in [5], 52.2%; in [6] it was 50.9%. The growth was 25.9% in test [7]; 39.2% in test [8]; 29.4% in [9]; 14% in [10]; 68.2% in [11]; 46.2% in test [12]. In addition, the growth in test [13] was 47.9%; in test [14], 49%; in [15], 75.8%; in test [16], 40.2%; in [17], 19.2%; in test [18], 32.9%. In addition, in test [19], the growth is 24.7%.
